Among the data in PubChem BioAssay (NCATS) are Potency and outcome values, retold here.

A number with no mark means an inactive call. Inconclusive results are not listed. Activity calls are given as the source filed them. Calls come from the whole dose curve; as a rule, active = well fitted curve in the direction sought with a large enough effect; inconclusive = small, poorly fitted or top-dose-only effect, or another doubt; inactive = no such curve, though single readings can be large; an effect the other way counts as inactive or inconclusive.

Assay [1] can be described thus: qHTS for differential inhibitors of proliferation of Plasmodium falciparum line GB4 (AID 1816).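 Note: potency is the fitted concentration of half-maximal effect; parasite growth measured after 72 h incubation.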 Particulars: Potency: Plasmodium falciparum GB4 proliferation inhibition. Background: In qHTS, concentration-response curves come from the screen itself.
Assay [2] can be described thus: qHTS for differential inhibitors of proliferation of Plasmodium falciparum line 3D7 (AID 1876). Note: potency is the fitted concentration of half-maximal effect.
Assay [3] is described as follows: qHTS for differential inhibitors of proliferation of Plasmodium falciparum line D10 (AID 1877).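 Note: potency is the fitted concentration of half-maximal effect; parasites grown with compound for 72 h before DNA staining.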
Assay [4] in a line: qHTS for differential inhibitors of proliferation of Plasmodium falciparum line Dd2 (AID 1882). Note: series mostly up to about 29 µM; nearly all actives have a fitted effect of over 65% in size. Particulars: Potency: Plasmodium falciparum Dd2 proliferation inhibition. In outline: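 Dd2-infected erythrocytes (0.3% parasitemia, 2.5% hematocrit final) incubated with compound 72 h at 37 C, 5% CO2; lysed with saponin/Triton buffer containing SYBR Green I, incubated overnight in the dark, then read by fluorescence (485/535 nm). Normalized to 0.29 uM artemisinin and DMSO.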

Assay [5] is described as follows: qHTS for differential inhibitors of proliferation of Plasmodium falciparum line W2 (AID 1883).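 Note: potency is the fitted concentration of half-maximal effect; parasites grown with compound for 72 h before lysis and staining.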 Particulars: Potency: Plasmodium falciparum W2 proliferation inhibition.
The nature of assay [6]: qHTS for differential inhibitors of proliferation of Plasmodium falciparum line HB3 (AID 1886).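 Note: potency is the fitted concentration of half-maximal effect; parasites grown with compound for 72 h before SYBR Green readout.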 Particulars: Potency: Plasmodium falciparum HB3 proliferation inhibition.
In assay [7] the target is Ferritin light chain (Equus caballus) (UniProt P02791). Briefly: qHTS Validation Assay for Identification of Novel General Anesthetics (AID 2323). Note: series mostly up to about 77 µM. An outline of the steps:
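Horse-spleen apoferritin (10 uM) in PBS with 50% saturated 1-aminoanthracene; compounds pin-transferred, 10 min at room temperature. Fluorescence read at 380/535 nm, normalized to free 1-AMA and 1-AMA/apoferritin values; four-parameter Hill fit.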

Assay [8] deals with ATP-dependent DNA helicase Q1 (Homo sapiens) (UniProt P46063). Briefly: qHTS Validation Assay for Inhibitors of RecQ-Like Dna Helicase 1 (RECQ1) (AID 2353). An outline of the steps:
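50 nM RECQ1T1 preincubated 15 min with compound in Tris pH 8.0 buffer with MgCl2, DTT, Tween-20 and 2.5 ug/ml poly(dI-dC); started with 200 nM TAMRA/BHQ-2 forked duplex and 2 mM ATP. Unwinding read as fluorescence (525/598 nm), two reads 2 h apart.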

Assay [9] has as its target RecQ-like DNA helicase BLM (Homo sapiens) (UniProt P54132). The assay can be described thus: qHTS Validation Assay for Inhibitors of Bloom's syndrome helicase (BLM) (AID 2364). In outline: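 50 nM BLM preincubated 15 min at room temperature with compound in pH 8.0 Tris buffer containing 2.5 ug/ml poly(dI-dC); started with 200 nM TAMRA/BHQ-2 forked duplex and 2 mM ATP (final). Unwinding read as TAMRA fluorescence increase, two reads 2 h apart.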

Assay [10] can be described thus: Validation screen for small molecules that induce DNA re-replication in MCF 10A normal breast cells (AID 463097). Note: nearly all actives have a fitted effect of over 60% in size. An outline of the steps:
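MCF 10A cells exposed to compound 48 hr at 37 C, 5% CO2, then Hoechst-stained 40 min. Laser-scanning imaging of nuclear DNA content (405 nm ex, 500-530 nm em); re-replication scored as rise in nuclei with elevated fluorescence intensity.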

Assay [11] is described as follows: Quantitative high throughput screen for delayed death inhibitors of the malarial parasite plastid, 96 hour incubation (AID 488745). Note: potency is the fitted concentration of half-maximal effect; nearly all actives have a fitted effect of over 70% in size. In outline: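 Infected erythrocytes were added to compound in Albumax-supplemented RPMI 1640 at 0.1% parasitemia and 2% hematocrit (final), incubated 96 h at 37 C under 5% CO2, then luciferase reagent was added and luminescence measured.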

Assay [12] is described as follows: Quantitative high throughput screen for delayed death inhibitors of the malarial parasite plastid, 48 hour incubation (AID 488752). Note: potency is the fitted concentration of half-maximal effect; nearly all actives have a fitted effect of over 65% in size. An outline of the steps:
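Readout is firefly luciferase luminescence from a reporter integrated into the parasite genome, with lower signal taken as inhibited growth. Infected red cells (0.1% parasitemia, 2% hematocrit final) are cultured with compound for one 48 h cycle at 37 C.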

Assay [13] concerns the target M-phase phosphoprotein 8 (Homo sapiens) (UniProt Q99549). The assay can be described thus: qHTS Validation Assay for Inhibitors for MPP8 Chromodomain Interactions with Methylated Histone Tails (AID 488949). Note: top concentration of the series differs between compounds; nearly all actives have a fitted effect of over 55% in size. An outline of the steps:
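MPP8 (50 nM) was pre-bound to 50 nM biotinylated H3(1-18)K9me3 peptide in PBS pH 7.4 with 0.01% Tween-20. Compounds were then added for 30 min at room temperature, and complex disruption was read by AlphaScreen with streptavidin donor and nickel-chelate acceptor beads.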

For assay [14], the target named is Transient receptor potential cation channel subfamily V member 1 (Homo sapiens) (UniProt Q8NER1). The assay can be described thus: HTS Assay for Compounds that Act as Enhancers of the Vanilloid Receptor 1 (AID 488979). In outline: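 TRPV1 cells loaded with Fluo-8 calcium dye; compound added and Ca2+ signal (ex 480/em 520 nm) followed 3 min, then capsaicin at EC20 added and read 2 more min to detect enhancement.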

For assay [15], the target named is Galactokinase (Homo sapiens) (UniProt P51570). The assay can be described thus: qHTS Validation Assay for Inhibitors of Human Galactokinase (GALK) (AID 493189). An outline of the steps: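 GALK (5 nM) with 35 uM ATP and 100 uM galactose in HEPES pH 8.0 with MgCl2, NaCl, DTT and BSA. Reaction ran 1 h at room temperature. Residual ATP read by Kinase-Glo Plus luminescence.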

A short description of assay [16]: Validation screen for small molecules that induce DNA re-replication in SW480 colon adenocarcinoma cells (AID 504364). An outline of the steps:
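250 cells/well; compound pinned in; 48 hr, 37 C, 5% CO2; Hoechst added, 40 min; nuclear fluorescence imaged, 405 ex / 500-530 em; re-replication scored as increase in high-intensity nuclei.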

For assay [17], the target named is DNA dC->dU-editing enzyme APOBEC-3G (Homo sapiens) (UniProt Q9HC16). Briefly: qHTS for inhibitors of Vif-A3G interactions: Validation (AID 588379). In outline: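 HeLa cells stably expressing Vif and A3G-eYFP, 700 cells/well, incubated overnight at 37 deg C, then exposed to compound overnight at 37 deg C. Inhibition of Vif-mediated degradation read as increased yellow fluorescence (Ex 488/Em 500-530) by laser-scanning cytometry.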

Assay [18] has as its system Zika virus NS2B-NS3 protease. Briefly: Primary screen GU AMC qHTS for Zika virus inhibitors (AID 1347154). Note: nearly all actives have a fitted effect of over 70% in size. An outline of the steps: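 Unlinked Zika NS2B hydrophilic domain–NS3 protease complex at 25 nM in 10 mM Tris-HCl pH 8.0, 0.01% Tween 20, with an AMC peptide substrate. Fluorescence change (340/450 nm) over 15 min at room temperature, normalized to controls, fitted to 4-parameter Hill.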

Assay [19] in a line: Primary qHTS for small molecule stabilizers of the endoplasmic reticulum resident proteome: Secreted ER Calcium Modulated Protein (SERCaMP) assay (AID 1508630). In outline: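 GLuc-SERCaMP-expressing SH-SY5Y cells, pretreated 16 h with compound, are challenged with thapsigargin to empty ER calcium stores; after 4 h, coelenterazine is added directly to the medium and luminescence is imaged.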

DNA dC->dU-editing enzyme APOBEC-3G (Homo sapiens), sequence (Q9HC16 whole entry, looked up): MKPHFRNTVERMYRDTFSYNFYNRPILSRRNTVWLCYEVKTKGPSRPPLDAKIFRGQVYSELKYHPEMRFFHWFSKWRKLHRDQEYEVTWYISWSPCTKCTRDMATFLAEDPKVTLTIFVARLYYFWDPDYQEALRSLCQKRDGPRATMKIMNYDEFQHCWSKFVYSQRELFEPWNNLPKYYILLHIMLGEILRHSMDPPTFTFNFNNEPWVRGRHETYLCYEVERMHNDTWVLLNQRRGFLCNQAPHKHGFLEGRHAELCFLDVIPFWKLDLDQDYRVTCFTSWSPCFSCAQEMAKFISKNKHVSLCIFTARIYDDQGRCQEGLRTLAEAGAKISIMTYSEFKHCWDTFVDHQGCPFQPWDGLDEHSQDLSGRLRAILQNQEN
Transient receptor potential cation channel subfamily V member 1 (Homo sapiens), sequence (Q8NER1 whole entry, looked up): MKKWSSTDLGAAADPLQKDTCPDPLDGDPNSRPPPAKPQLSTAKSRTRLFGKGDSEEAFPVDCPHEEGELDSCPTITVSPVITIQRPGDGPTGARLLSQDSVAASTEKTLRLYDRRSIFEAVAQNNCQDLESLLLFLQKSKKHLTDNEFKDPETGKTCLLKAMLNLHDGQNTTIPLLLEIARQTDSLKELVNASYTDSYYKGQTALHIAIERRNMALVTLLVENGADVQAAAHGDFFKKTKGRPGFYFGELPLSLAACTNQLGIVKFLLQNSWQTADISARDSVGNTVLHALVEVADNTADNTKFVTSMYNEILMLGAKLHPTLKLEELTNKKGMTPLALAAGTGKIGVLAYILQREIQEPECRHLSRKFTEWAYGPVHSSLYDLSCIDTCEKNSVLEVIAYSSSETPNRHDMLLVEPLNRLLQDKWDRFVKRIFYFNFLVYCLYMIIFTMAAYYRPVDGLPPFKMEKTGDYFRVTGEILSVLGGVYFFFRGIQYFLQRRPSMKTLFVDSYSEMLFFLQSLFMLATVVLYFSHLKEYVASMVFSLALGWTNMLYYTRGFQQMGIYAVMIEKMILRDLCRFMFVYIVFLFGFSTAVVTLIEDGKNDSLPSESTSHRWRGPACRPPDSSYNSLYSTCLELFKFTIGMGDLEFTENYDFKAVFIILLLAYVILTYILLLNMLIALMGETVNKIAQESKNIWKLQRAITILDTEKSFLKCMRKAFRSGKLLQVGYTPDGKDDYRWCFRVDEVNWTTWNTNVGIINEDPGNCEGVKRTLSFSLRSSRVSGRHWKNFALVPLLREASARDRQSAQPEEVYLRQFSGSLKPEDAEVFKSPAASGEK
RecQ-like DNA helicase BLM (Homo sapiens), sequence (P54132 whole entry, looked up): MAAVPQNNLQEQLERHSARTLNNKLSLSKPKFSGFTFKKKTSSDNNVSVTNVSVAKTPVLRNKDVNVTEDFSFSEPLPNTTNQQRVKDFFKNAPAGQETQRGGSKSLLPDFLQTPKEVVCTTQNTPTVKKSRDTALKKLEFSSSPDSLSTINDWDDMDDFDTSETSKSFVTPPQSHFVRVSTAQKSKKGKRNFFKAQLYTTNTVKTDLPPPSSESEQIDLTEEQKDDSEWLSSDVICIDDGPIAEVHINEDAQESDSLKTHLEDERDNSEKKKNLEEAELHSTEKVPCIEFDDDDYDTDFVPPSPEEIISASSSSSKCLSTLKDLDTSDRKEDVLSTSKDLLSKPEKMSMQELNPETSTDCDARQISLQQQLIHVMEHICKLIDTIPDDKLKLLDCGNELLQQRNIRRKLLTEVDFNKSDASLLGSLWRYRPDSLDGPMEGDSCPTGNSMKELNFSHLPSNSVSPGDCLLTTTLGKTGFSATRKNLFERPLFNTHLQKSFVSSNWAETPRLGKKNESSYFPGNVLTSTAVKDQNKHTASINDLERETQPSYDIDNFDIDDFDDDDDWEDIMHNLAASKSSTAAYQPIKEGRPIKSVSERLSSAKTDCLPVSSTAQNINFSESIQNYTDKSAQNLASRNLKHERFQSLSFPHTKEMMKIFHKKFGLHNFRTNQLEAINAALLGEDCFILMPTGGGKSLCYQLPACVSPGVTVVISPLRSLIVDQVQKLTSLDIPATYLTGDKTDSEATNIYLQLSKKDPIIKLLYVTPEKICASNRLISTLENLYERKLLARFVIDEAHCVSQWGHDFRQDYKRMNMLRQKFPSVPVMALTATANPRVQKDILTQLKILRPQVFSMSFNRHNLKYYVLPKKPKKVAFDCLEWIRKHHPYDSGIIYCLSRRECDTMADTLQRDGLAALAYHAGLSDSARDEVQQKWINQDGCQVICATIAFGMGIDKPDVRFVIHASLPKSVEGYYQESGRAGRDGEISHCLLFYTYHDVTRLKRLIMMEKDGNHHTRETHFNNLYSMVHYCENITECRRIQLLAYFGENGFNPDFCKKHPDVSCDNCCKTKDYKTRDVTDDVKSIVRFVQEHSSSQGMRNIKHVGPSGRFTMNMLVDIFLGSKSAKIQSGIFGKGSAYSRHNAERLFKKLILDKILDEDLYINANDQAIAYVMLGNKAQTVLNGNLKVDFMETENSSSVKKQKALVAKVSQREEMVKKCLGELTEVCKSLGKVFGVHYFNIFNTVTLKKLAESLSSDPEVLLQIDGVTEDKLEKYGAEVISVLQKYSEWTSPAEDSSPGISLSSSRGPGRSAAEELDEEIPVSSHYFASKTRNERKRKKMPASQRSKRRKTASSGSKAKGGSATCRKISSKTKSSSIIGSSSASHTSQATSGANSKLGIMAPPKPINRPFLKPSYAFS
M-phase phosphoprotein 8 (Homo sapiens), sequence (Q99549 whole entry, looked up): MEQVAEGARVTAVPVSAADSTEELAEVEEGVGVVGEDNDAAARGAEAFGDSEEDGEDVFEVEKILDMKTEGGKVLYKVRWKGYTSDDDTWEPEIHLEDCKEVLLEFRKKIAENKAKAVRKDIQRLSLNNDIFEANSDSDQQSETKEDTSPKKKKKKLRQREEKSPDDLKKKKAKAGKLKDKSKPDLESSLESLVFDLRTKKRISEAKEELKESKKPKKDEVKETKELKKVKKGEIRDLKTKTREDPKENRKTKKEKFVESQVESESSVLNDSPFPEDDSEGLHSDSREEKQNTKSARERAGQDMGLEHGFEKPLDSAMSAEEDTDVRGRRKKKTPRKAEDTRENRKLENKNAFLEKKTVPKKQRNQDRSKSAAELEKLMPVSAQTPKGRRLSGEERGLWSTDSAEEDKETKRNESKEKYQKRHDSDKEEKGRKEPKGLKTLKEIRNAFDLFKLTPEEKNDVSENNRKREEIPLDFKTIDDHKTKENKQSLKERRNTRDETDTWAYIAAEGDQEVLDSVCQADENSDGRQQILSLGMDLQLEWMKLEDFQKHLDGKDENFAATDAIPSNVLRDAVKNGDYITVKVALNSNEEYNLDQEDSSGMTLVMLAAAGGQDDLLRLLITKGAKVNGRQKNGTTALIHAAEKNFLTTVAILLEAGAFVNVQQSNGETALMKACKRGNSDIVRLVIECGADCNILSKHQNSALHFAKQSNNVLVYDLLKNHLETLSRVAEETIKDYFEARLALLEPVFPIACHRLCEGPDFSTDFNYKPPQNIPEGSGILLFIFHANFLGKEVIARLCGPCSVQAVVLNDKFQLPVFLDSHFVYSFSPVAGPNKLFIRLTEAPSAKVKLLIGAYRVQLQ
ATP-dependent DNA helicase Q1 (Homo sapiens), sequence (P46063 whole entry, looked up): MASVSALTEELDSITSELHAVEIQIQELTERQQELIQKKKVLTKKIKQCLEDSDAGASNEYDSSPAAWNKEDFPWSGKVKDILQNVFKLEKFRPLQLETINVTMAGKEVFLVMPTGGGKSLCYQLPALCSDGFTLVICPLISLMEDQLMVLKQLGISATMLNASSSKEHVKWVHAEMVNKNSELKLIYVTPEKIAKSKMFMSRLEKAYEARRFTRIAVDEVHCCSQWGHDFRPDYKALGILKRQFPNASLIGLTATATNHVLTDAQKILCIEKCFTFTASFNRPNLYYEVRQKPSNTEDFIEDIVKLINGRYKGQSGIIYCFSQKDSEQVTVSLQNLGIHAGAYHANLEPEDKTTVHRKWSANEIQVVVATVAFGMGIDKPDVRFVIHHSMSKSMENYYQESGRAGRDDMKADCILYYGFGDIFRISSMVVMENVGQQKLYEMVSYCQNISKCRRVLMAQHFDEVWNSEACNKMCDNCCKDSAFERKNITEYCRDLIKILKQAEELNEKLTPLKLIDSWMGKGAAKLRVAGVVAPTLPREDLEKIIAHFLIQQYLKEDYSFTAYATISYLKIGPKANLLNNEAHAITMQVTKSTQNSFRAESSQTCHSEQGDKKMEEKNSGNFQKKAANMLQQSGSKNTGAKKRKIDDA
Galactokinase (Homo sapiens), sequence (P51570 whole entry, looked up): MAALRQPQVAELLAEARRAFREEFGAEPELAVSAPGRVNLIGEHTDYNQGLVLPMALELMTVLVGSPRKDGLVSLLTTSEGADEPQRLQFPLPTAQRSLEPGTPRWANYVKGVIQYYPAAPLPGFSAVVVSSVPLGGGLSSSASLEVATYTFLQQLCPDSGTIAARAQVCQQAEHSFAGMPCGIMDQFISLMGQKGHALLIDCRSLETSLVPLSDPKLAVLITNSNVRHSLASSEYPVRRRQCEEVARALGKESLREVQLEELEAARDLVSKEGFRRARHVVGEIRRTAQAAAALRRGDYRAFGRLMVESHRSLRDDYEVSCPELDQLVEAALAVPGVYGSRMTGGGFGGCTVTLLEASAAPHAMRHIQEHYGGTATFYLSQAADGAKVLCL
Ferritin light chain (Equus caballus), sequence (P02791 2-175 limits assumed): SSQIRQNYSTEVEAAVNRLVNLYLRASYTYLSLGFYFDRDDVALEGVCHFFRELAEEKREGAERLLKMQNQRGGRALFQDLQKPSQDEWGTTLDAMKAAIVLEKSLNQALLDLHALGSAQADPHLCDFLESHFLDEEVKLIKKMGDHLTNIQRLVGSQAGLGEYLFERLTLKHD

Take `COc1[nH]c2ccc(F)cc2c1C(=O)OCC1CCN(CCNS(C)(=O)=O)CC1`: the Potency in assay [1] is 6.31 µM (active); in assay [2], 7.08 µM (active); in [3], 7.08 µM (active); in assay [5], 10 µM (active); in assay [6], 5.01 µM (active); in assay [11], 14.7 µM (active). In [12], the Potency was 11.7 µM (active). Also, the Potency result in [4], in assay [8], in assay [9], in assay [10], in [13] and in assay [17] was “inactive” each time. The Potency entry in [18] and in [19] was “inactive” throughout. Also, the outcome in assay [7], in assay [14], in [15] and in assay [16] was inactive.
